Bioassay records from PubChem BioAssay.
uPA generation: qHTS for Inhibitors of Cell Surface uPA Generation | cell surface uPA generation assay, qHTS | Potency, µM (highest dose often 38.3 µM), for the others: at the highest dose activity change, negative = inhibition, hits mostly inhibitors | hit rate 0.31% among 330,000 | AID 540303, 2011; active = well fitted inhibition curve with a large enough effect; inconclusive = small, poorly fitted or top-dose-only effect; inactive = no such curve, though single readings can be large or run the other way; tested in mouse RAW 264.7 cells; note: potency is the fitted concentration of half-maximal effect; % is set by controls: 0 for no effect and ±100 for the full control effect; nearly all actives have a fitted effect of over 55% in size
MCF10A rerep: A quantitative high throughput screen for small molecules that induce DNA re-replication in MCF 10a normal breast cells; hit rate 2.9% among 350,000; Potency, µM (doses to about 46.1 µM), inactives show top-dose activity, positive = re-replication, hits mostly activators; MCF 10A DNA re-replication, Hoechst nuclear intensity, 48 h; note: potency is the fitted concentration of half-maximal effect; % of control where 0% means no effect; nearly all actives have a fitted effect of over 50% in size
Giardia killer: Small Molecules that selectively kill Giardia lamblia: qHTS | hit rate 0.15% among 340,000 | AID 540267, 2011 | Giardia lamblia trophozoite viability | activity change, % at 7.66 µM, hits read low; in the data active = activity change below about -80%; inconclusive = between about -30% and that limit;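 note: parasites exposed to compound for two days anaerobically before the ATP read; % is set by controls: 0 for no effect and ±100 for the full control effect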
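Giardia lamblia trophozoites (100 cells/well) were incubated with compounds for 48 h at 37 deg C under anaerobic conditions. Viability was read as ATP content by one-step luminescence after 15-30 min at room temperature.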
SW480 rereplic: A quantitative high throughput screen for small molecules that induce DNA re-replication in SW480 colon adenocarcinoma cells; SW480 DNA re-replication, Hoechst DNA content imaging, 48 h; Potency, µM (titrated, usually from 46.1 µM), without a hit: at the highest dose re-replication activation, hits mostly activators; hit rate 1.8% among 340,000; note: potency is the fitted concentration of half-maximal effect; % of control where 0% means no effect; nearly all actives have a fitted effect of over 55% in size
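Compounds, transferred as 23 nL by pin tool, were incubated with cells for 48 hr; DNA content per nucleus was then quantified by Hoechst staining and fluorescence plate imaging.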
* hit, by the source's call; ? = inconclusive; · = no result given. This is a sample that favours compounds with a hit; in the whole collection about 4.3% have one here. Unless noted, calls come from the whole dose curve; as a rule, active = well fitted activation curve with a large enough effect; inconclusive = small, poorly fitted or top-dose-only effect; inactive = no such curve, though single readings can be large or run the other way.

SMILES	uPA generation	MCF10A rerep	Giardia killer	SW480 rereplic
CSc1nnc(CSCc2ccc(Cl)cc2Cl)n1-c1ccccc1	·	11.2µM*	14.9	19.1%
CCNC(=S)N(Cc1cc2cc(C)cc(C)c2[nH]c1=O)C1CCCC1	3.9%	6.2%	-15.6	-3.0%
O=C(CSCc1ccccc1)N1CCN(c2ccc(F)cc2)CC1	-0.7%	25.9µM*	11.9	1.0%
COc1cc(OC)c2c(c1C(CCN1CCN(c3ccccc3)CC1)c1ccc(N(C)C)cc1)OC(=O)CC2c1ccc(N(C)C)cc1 (centres undefined)	·	·	-4.9	·
CCC1Oc2ccc(C)cc2N(Cc2cccc(C)c2)C1=O (centres undefined)	·	11.6µM*	-12.2	-3.7%
COc1ccc(S(=O)(=O)NCc2ccccn2)cc1NC(=O)c1ccccc1C	-4.2%	3.66µM*	-7.1	7.31µM*
CN1CCc2c(sc3nc(SCC(=O)N4CCOCC4)n(-c4ccc(Cl)cc4)c(=O)c23)C1	0.3%	4.8%	8.5	8.2µM*
Nc1ncnc(Nc2ccccc2Oc2ccccc2)n1	-1.7%	11.1%	13.7	?
Fc1ccc(C(c2ccc(F)cc2)N2CCN(CC=Cc3ccccc3)CC2)cc1	·	?	·	10.6%
NS(=O)(=O)c1ccc(N2N=C(c3ccc(Br)cc3)CC2c2ccc(F)cc2)cc1 (centres undefined)	-11.7%	1.84µM*	-2.9	?
CCOC(=O)/C=C/C(=O)Nc1cc(S(=O)(=O)Nc2ccc(OC)cc2)ccc1N1CCOCC1	-6.4%	?	3.1	16.4µM*
O=C(CCCN1CCOCC1)c1ccc2c(c1)OCCO2	-1.0%	?	12.7	2.0%
Cc1nc(N2CCN(S(=O)(=O)c3cccc4nonc34)CC2)c2c3c(sc2n1)CCCC3	4.1%	18.4µM*	-4.8	0.7%
N=c1c(C(=O)NCCN2CCOCC2)cc2c(=O)n3ccccc3nc2n1Cc1ccc(F)cc1	3.2%	1.3µM*	13.8	2.06µM*
COc1ccc([N+](=O)[O-])cc1N(CC(=O)NC(C(C)C)C(C)C)S(C)(=O)=O	-3.2%	27.2%	-9.4	1.8%
COc1cccc(-c2c(-c3cc(OC)cc(OC)c3)n(C)c3ccc(-c4cccc5[nH]ccc45)cc23)c1	6.2%	0.4%	-19.7	5.4%
CCCN1C(=O)C(=O)c2cc(Cl)ccc21	5.62µM*	20.6µM*	3.1	16.4µM*
O=C(CCCCCNC(=O)c1ccccc1)N/N=C/c1ccccc1O	-5.9%	?	9.2	5.8µM*
COC(=O)C1=C[C@@H](C(=O)OC)[C@@H]2C3=C(C(=O)[C@@]2(CC(C)C)NC(=O)c2ccccc2)[C@H](C)n2c(=O)n(-c4ccccc4)c(=O)n2[C@@H]3C1	·	·	2.8	·
COc1ccc(Nc2cc(C)nc3ccccc23)cc1	·	4.7%	17.5	-6.8%
NC(=O)COC(=O)c1c2c(nc3ccccc13)CCCC2	-4.0%	19.0%	-5.3	-14.9%
CCCCn1c(O)c(/C=C2\C=NN=C2c2ccccc2)sc1=S	2.3%	10.3µM*	1.0	?
CN(C(=O)COC(=O)C12CC3CC(CC(Cl)(C3)C1)C2)c1ccccc1	0.0%	6.0%	3.7	?
Cc1ccc2nc(-c3ccc(NS(=O)(=O)c4c(C)n(C)c(=O)n(C)c4=O)cc3)sc2c1	-29.7%	7.31µM*	3.6	20.6µM*
Cc1cc(C)cc(OCc2ccc(C(=O)N3N=C(C(F)F)CC3(O)C(F)F)o2)c1 (centres undefined)	4.1%	23.1µM*	9.7	5.5%
SMILES	uPA generation	MCF10A rerep	Giardia killer	SW480 rereplic
O=S(=O)(/N=C(/Sc1ccccc1)c1ccccc1)c1ccc(Cl)cc1	·	·	2.7	·
Nc1c2c(nc3ccc(Br)cc13)N(c1ccccc1)CC2	17.4%	14.6µM*	5.5	14.6µM*
CC(=O)c1ccc(-c2cccc([C@H]3[C@@H]4C=CC[C@@H](C)[C@@H]4C(=O)N3Cc3ccccc3)c2)cc1	?	?	6.4	-38.0%
Cc1c(Cl)cccc1N/C(SCC(=O)N1CCCCCC1)=C(/C#N)c1nc2ccccc2s1	?	?	-4.9	14.6µM*
Cc1ccc(S(=O)(=O)N2CCOCC2)cc1NC(=O)CNCc1ccccc1Cl	-2.6%	?	-4.2	5.17µM*
C=C1CC(C(=O)N/N=C/c2ccc(O)cc2)C1	5.5%	-4.2%	1.5	16.4µM*
COc1ccc(/C=C/c2c(-c3cccc(C)c3)oc3ccc(N4CCOCC4)cc23)cc1	-17.5%	9.2µM*	-8.1	6.5%
Cc1cc([N+](=O)[O-])cc(/C=N/n2c(C)nc3ccccc3c2=O)c1O	-1.3%	16.4µM*	-12.0	?
Cc1[nH]c(C(=O)N/N=C/c2ccc(C(=O)O)cc2)c(C)c1C(=O)N/N=C/c1ccc(C(=O)O)cc1	-0.1%	-0.6%	13.5	-4.3%
Cc1cccn2c(=O)c3cc(C#N)c(=NC(=O)c4ccncc4)n(CCCOC(C)C)c3nc12	-10.7%	4.61µM*	15.9	?
CCOC(=O)/C=C/C(=O)Nc1ccc(S(=O)(=O)Nc2c(C)cc(C)cc2C)cc1	?	16.4µM*	7.4	?
COc1ccc2cc(CN(CC3CCCO3)C(=S)Nc3ccccc3)c(=O)[nH]c2c1 (centres undefined)	·	13µM*	1.7	16.4µM*
CCCCCCCCCCCC1N=C(N)NC(CCCO)=C1C(=O)OC (centres undefined)	-5.4%	?	-5.7	1.2%
CCC(CO)Oc1cc(NCc2cc(C)cc(C)c2)c2ncn(C(C)C)c2c1 (centres undefined)	1.3%	1.5%	-21.2	12.5%
Cc1cc(N2CCOCC2)nc2ccc(NC(=S)N3CCCCC3C)cc12 (centres undefined)	-9.6%	14.6µM*	0.5	18.4µM*
Cc1cccc2c1-c1sc(C(=O)NCCCN3CCCC(C)C3)cc1CO2 (centres undefined)	?	23.1µM*	22.2	18.4µM*
COc1ccc(NC(=O)CCCc2nc3ccccc3c(=O)[nH]2)cc1Cl	2.4%	-7.7%	-2.2	-2.9%
COc1ccc(CC(=O)NC2CCCc3ccccc32)cc1 (centres undefined)	-1.4%	1.8%	0.6	1.5%
O=[N+]([O-])c1ccc(-n2nnnc2-c2ccccc2)c([N+](=O)[O-])c1	-14.7%	4.11µM*	-11.1	5.17µM*
O=S(=O)(NCc1ccccn1)c1ccccn1	-1.6%	-20.6%	0.8	-11.3%
Cc1nnc(SCc2ccc(Cl)cc2)nc1/C=C/N(C)C	2.7%	18.4µM*	-26.3	-4.9%
O=C(CCn1cnnn1)Nc1cccc(F)c1	-0.6%	-1.3%	-14.3	-2.1%
Oc1ccc(/C=N/Nc2ccnc3cc(Cl)ccc23)c(O)c1	?	?	-3.4	?
Cc1cccc2sc(NNC(=O)c3ccc(S(=O)(=O)N4CC(C)CC(C)C4)cc3)nc12 (centres undefined)	?	?	4.0	9.2µM*
COc1ccc(CCN2C(=O)CSC2c2ccc(OC)c(OC)c2)cc1OC (centres undefined)	11.0%	2.7%	22.6	-14.6%
CCOC(=O)c1c(C)[nH]c(C(=O)N/N=C/c2ccc(Br)cc2)c1C	-10.4%	?	-1.1	0.731µM*
Cc1ccc(-c2nc3cccnc3s2)cc1NS(=O)(=O)c1cccs1	-7.3%	16.4µM*	?	-0.9%
